# Reference: paper PMC7862700, “An all-to-all approach to the identification of sequence-specific readers for epigenetic DNA modifications on cytosine”
# Columns and labels:
# Assay in all cases: DAPPL (digital affinity profiling via proximity ligation, sequencing); 10 mM Tris-HCl pH 7.5, 50 mM NaCl, 1 mM DTT, 4% glycerol, room temperature, 30 min; GST-TFs on glutathione beads, 16-mer random dsDNA library, 0.1% formaldehyde crosslink after washing; high values mean tight binding
# FEV = target: T1, FEV (Homo sapiens, UniProt Q99581 1-238); conditions: protein: recombinant; tags: N-terminal GST; dsDNA, one strand shown
# T1 sequence: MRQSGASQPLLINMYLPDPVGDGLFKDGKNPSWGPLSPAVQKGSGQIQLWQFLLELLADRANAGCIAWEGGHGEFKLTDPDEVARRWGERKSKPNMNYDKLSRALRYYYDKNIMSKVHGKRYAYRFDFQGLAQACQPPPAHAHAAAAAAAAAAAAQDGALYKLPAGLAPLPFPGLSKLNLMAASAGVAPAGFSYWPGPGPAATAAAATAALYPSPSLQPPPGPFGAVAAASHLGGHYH
# Summary of the method: (§1)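 Each value of binding signal is a hexamer's read frequency for a factor divided by the same hexamer's frequency in the tag-only sample. Barcoded, bead-captured GST fusions of human transcription factors made in yeast were pooled with that sample and incubated with 200 nmole of a random double-stranded 16-mer DNA library in Tris/NaCl/DTT/glycerol buffer at room temperature for 30 min. Washing, 0.1% formaldehyde crosslinking, proximity ligation, PCR and Illumina NextSeq500 sequencing followed.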
# ETV5 = ETV5 (Homo sapiens, UniProt P41161 1-510); conditions: protein: recombinant; tags: N-terminal GST; dsDNA, one strand shown
# Summary of the method: as §1
# HSF1 = HSF1 (Homo sapiens, UniProt Q00613 1-529); conditions: protein: recombinant; tags: N-terminal GST; chain copies: 3; dsDNA, one strand shown
# Summary of the method: as §1
# SPIC = target: T2, SPIC (Homo sapiens, UniProt Q8N5J4 1-248); conditions: protein: recombinant; tags: N-terminal GST; dsDNA, one strand shown
# T2 sequence: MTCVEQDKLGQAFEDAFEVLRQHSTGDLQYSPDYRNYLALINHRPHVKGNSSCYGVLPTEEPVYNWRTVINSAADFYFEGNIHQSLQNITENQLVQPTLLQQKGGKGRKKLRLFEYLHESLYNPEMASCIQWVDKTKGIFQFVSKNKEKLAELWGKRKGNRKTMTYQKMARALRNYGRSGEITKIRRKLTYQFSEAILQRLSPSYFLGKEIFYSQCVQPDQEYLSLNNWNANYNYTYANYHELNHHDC
# Summary of the method: as §1
# ELF4 = ELF4 (Homo sapiens, UniProt Q99607 1-663); conditions: protein: recombinant; tags: N-terminal GST; dsDNA, one strand shown
# Summary of the method: as §1
# ELK4 = target: T3, ELK4 (Homo sapiens, UniProt P28324-2 1-405); conditions: protein: recombinant; tags: N-terminal GST; dsDNA, one strand shown
# T3 sequence: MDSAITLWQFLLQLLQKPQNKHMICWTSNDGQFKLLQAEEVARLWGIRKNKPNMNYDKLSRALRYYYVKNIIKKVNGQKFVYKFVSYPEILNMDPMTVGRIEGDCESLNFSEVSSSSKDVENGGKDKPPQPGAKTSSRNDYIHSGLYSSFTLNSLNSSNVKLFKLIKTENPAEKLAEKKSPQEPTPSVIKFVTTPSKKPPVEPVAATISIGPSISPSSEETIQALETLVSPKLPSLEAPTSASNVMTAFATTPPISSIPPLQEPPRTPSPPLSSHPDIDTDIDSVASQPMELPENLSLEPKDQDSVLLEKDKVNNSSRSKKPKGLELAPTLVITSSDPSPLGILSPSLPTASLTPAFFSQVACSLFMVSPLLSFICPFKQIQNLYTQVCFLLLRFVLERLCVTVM
# Summary of the method: as §1
# ETV2 = target: T4, ETV2 (Homo sapiens, UniProt O00321 1-342); conditions: protein: recombinant; tags: N-terminal GST; dsDNA, one strand shown
# T4 sequence: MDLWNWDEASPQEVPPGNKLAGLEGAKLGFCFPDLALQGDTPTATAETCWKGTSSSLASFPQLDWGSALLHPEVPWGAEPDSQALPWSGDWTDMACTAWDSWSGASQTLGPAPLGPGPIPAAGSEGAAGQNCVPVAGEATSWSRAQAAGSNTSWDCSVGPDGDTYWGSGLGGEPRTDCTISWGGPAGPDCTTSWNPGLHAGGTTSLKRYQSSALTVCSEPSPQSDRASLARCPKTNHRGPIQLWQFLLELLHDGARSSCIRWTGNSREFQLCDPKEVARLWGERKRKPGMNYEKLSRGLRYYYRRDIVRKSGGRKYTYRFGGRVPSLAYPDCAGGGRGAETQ
# Summary of the method: as §1
# ELF3 = target: T5, ELF3 (Homo sapiens, UniProt P78545 1-371); conditions: protein: recombinant; tags: N-terminal GST; dsDNA, one strand shown
# T5 sequence: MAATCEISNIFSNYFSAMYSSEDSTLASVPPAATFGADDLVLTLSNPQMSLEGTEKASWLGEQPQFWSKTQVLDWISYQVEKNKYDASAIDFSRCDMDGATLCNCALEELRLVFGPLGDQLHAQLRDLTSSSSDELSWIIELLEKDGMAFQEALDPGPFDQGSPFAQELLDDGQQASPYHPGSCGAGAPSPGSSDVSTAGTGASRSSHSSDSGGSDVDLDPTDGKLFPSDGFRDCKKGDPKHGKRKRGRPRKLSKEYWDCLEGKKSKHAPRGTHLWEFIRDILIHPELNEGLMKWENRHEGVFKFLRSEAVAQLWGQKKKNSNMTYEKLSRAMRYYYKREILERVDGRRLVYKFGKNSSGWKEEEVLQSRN
# Summary of the method: as §1
# CRX = CRX (Homo sapiens, UniProt O43186 1-299); conditions: protein: recombinant; tags: N-terminal GST; dsDNA, one strand shown
# Summary of the method: as §1
# ETV1 = ETV1 (Homo sapiens, UniProt P50549 1-477); conditions: protein: recombinant; tags: N-terminal GST; dsDNA, one strand shown
# Summary of the method: as §1
# ERF = target: T6, ERF (Homo sapiens, UniProt P50548 1-548); conditions: protein: recombinant; tags: N-terminal GST; dsDNA, one strand shown
# T6 sequence: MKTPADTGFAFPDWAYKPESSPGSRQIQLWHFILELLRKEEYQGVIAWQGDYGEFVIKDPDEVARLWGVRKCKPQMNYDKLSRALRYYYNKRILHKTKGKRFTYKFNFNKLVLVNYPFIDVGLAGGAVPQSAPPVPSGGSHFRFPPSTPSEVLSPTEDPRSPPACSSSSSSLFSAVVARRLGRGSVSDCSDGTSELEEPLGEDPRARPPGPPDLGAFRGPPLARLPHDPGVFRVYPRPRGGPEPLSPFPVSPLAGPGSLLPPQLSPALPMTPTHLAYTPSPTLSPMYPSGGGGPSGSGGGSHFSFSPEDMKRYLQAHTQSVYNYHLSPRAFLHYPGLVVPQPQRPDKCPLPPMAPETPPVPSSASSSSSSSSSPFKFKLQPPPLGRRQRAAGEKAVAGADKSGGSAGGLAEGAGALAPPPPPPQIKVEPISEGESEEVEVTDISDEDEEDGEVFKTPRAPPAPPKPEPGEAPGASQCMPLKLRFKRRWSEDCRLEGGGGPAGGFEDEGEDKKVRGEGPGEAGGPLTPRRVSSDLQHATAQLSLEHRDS
# Summary of the method: as §1
# ETV3L = target: T7, ETV3L (Homo sapiens, UniProt Q6ZN32 1-361); conditions: protein: recombinant; tags: N-terminal GST; dsDNA, one strand shown
# T7 sequence: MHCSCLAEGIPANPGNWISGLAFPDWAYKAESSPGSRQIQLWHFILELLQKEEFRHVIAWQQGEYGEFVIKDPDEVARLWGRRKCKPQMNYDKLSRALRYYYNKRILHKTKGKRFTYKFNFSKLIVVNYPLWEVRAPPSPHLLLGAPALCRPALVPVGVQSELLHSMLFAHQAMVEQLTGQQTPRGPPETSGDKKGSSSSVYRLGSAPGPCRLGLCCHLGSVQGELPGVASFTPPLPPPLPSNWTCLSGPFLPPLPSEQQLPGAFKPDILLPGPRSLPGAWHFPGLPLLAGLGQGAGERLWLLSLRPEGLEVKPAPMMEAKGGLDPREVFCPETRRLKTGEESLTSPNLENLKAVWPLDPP
# Summary of the method: as §1
# ETS2 = target: T8, ETS2 (Homo sapiens, UniProt P15036 1-469); conditions: protein: recombinant; tags: N-terminal GST; dsDNA, one strand shown
# T8 sequence: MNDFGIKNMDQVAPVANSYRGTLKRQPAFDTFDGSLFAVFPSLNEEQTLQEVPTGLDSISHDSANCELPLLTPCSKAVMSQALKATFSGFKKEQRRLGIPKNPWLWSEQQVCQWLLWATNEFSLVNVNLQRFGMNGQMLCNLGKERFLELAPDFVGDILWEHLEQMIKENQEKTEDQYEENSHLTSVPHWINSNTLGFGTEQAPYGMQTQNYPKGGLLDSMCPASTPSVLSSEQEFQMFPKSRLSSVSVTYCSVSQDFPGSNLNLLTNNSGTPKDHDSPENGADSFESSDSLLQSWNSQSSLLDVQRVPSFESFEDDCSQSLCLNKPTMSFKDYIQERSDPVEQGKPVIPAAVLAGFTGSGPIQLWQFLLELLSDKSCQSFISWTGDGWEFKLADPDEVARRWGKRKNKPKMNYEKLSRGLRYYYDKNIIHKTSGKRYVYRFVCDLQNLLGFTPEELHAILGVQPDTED
# Summary of the method: as §1
# SPDEF = target: T9, SPDEF (Homo sapiens, UniProt O95238 1-335); conditions: protein: recombinant; tags: N-terminal GST; dsDNA, one strand shown
# T9 sequence: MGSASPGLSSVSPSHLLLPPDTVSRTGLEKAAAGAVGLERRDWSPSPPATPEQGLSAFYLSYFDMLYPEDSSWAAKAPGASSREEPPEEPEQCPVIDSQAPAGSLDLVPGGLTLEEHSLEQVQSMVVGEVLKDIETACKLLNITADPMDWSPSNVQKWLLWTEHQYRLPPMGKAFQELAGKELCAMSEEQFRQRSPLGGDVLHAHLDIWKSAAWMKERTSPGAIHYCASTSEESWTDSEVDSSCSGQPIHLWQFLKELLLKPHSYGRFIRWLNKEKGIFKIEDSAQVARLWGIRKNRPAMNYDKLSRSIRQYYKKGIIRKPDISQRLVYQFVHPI
# Summary of the method: as §1
# ETV7 = target: T10, ETV7 (Homo sapiens, UniProt Q9Y603 1-341); conditions: protein: recombinant; tags: N-terminal GST; dsDNA, one strand shown
# T10 sequence: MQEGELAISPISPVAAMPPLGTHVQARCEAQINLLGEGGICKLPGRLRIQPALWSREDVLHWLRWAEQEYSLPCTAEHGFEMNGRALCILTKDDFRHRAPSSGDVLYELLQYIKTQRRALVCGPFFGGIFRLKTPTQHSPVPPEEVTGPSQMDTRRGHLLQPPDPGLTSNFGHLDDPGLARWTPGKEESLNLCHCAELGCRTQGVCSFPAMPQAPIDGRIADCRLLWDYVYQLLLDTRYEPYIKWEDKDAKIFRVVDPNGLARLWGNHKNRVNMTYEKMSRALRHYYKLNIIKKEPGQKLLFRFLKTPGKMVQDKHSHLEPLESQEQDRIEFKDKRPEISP
# Summary of the method: as §1
# ELF5 = target: T11, ELF5 (Homo sapiens, UniProt Q9UKW6-2 1-255); conditions: protein: recombinant; tags: N-terminal GST; dsDNA, one strand shown
# T11 sequence: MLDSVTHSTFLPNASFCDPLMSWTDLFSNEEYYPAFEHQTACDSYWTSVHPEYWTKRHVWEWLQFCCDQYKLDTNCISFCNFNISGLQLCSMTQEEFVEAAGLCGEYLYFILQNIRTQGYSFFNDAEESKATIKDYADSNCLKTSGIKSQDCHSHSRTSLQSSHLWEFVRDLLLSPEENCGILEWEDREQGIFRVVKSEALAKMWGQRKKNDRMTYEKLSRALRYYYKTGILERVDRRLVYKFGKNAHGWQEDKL
# Summary of the method: as §1
# ETV3 = target: T12, ETV3 (Homo sapiens, UniProt P41162-2 1-143); conditions: protein: recombinant; tags: N-terminal GST; dsDNA, one strand shown
# T12 sequence: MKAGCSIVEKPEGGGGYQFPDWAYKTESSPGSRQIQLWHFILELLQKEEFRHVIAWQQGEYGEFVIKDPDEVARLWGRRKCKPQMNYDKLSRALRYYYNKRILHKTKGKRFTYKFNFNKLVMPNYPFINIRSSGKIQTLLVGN
# Summary of the method: as §1
# ETV6 = ETV6 (Homo sapiens, UniProt P41212 1-452); conditions: protein: recombinant; tags: N-terminal GST; dsDNA, one strand shown
# Summary of the method: as §1
# Chain of CRX (O43186 whole entry): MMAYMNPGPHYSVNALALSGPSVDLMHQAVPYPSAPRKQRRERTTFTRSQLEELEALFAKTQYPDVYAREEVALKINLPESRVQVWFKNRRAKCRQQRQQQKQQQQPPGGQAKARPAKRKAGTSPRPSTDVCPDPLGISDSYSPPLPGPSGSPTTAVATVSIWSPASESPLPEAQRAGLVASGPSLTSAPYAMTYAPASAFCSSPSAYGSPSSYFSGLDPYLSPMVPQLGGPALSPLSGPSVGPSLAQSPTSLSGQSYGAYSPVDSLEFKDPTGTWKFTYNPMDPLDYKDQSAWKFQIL
# Chain of ETV5 (P41161 whole entry): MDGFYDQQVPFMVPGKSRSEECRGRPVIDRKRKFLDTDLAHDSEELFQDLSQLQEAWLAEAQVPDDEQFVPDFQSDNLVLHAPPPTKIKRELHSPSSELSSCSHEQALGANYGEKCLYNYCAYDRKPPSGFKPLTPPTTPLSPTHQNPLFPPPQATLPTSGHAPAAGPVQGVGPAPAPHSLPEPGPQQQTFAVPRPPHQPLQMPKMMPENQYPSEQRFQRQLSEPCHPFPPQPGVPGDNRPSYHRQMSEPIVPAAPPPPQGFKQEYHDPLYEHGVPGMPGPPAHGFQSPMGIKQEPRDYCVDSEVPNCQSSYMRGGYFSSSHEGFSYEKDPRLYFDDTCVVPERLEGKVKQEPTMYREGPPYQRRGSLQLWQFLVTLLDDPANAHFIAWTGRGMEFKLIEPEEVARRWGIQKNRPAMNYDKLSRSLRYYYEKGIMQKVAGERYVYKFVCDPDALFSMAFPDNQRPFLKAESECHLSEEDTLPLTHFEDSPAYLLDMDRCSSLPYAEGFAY
# Chain of ELF4 (Q99607 whole entry): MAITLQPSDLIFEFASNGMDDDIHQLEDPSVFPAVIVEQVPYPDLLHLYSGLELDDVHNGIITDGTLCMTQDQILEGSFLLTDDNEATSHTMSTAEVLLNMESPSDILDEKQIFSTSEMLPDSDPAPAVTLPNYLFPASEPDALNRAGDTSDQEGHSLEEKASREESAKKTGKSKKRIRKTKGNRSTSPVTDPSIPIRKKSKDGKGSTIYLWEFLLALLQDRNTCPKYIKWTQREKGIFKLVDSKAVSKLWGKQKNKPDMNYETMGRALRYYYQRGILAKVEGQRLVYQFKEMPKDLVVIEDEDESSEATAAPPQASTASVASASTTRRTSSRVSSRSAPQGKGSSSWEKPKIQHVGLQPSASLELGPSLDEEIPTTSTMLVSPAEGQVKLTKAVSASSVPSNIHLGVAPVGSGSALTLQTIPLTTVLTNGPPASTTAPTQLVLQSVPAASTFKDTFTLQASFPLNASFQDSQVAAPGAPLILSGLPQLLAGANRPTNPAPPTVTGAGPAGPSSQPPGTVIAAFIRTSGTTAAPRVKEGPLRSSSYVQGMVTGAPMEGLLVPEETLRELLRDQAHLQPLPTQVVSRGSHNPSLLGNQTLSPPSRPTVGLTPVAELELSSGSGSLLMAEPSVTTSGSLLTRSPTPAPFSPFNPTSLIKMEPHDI
# Chain of ETV1 (P50549 whole entry): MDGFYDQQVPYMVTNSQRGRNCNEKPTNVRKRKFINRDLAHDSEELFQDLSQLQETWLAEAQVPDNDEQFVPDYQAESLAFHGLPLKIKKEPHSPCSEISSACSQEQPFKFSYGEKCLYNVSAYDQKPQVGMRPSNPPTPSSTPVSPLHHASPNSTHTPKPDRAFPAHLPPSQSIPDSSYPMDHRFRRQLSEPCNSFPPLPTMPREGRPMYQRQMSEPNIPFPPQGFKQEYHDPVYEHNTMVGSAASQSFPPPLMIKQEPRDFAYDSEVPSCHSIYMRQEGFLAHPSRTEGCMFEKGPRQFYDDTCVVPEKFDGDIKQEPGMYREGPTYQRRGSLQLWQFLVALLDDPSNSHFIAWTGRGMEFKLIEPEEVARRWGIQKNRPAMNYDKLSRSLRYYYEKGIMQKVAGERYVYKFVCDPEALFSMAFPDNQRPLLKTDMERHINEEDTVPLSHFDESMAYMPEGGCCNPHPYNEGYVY
# Chain of HSF1 (Q00613 whole entry): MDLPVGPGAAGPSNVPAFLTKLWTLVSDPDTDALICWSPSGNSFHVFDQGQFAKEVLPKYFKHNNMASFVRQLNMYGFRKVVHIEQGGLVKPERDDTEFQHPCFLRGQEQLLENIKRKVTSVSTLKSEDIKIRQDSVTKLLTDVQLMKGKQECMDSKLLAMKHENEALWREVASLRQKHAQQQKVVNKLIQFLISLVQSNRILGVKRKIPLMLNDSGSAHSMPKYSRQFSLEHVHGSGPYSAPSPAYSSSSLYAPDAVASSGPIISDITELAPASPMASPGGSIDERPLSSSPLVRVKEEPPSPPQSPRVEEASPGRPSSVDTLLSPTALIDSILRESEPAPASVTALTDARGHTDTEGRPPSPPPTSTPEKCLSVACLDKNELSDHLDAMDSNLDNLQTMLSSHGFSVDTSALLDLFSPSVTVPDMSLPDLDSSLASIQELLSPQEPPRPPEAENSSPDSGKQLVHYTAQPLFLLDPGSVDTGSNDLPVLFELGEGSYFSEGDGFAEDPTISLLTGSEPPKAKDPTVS
# Chain of ETV6 (P41212 whole entry): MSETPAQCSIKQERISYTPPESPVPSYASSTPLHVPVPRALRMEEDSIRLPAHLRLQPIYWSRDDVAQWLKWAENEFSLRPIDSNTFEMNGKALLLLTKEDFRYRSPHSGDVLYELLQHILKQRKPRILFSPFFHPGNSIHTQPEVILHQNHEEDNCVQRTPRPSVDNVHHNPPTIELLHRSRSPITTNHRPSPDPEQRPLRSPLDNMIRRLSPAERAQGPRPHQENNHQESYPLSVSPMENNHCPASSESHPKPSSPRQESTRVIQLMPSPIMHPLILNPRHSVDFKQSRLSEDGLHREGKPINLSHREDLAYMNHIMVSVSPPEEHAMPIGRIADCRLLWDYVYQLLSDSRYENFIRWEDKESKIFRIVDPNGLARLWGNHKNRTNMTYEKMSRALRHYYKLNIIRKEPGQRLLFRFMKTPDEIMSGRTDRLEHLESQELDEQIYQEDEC
sequence,measurement,setting,value
TCCAAT,binding signal,FEV,"1.21 fold enrichment (6-mer frequency, TF over GST control)"
same,binding signal,ETV5,"1.17 fold enrichment (6-mer frequency, TF over GST control)"
same,binding signal,HSF1,"1.23 fold enrichment (6-mer frequency, TF over GST control)"
same,binding signal,SPIC,"1.17 fold enrichment (6-mer frequency, TF over GST control)"
same,binding signal,ELF4,"1.21 fold enrichment (6-mer frequency, TF over GST control)"
same,binding signal,ELK4,"1.12 fold enrichment (6-mer frequency, TF over GST control)"
same,binding signal,ETV2,"1.24 fold enrichment (6-mer frequency, TF over GST control)"
same,binding signal,ELF3,"1.11 fold enrichment (6-mer frequency, TF over GST control)"
same,binding signal,CRX,"1.27 fold enrichment (6-mer frequency, TF over GST control)"
same,binding signal,ETV1,"1.17 fold enrichment (6-mer frequency, TF over GST control)"
same,binding signal,ERF,"1.13 fold enrichment (6-mer frequency, TF over GST control)"
same,binding signal,ETV3L,"1.22 fold enrichment (6-mer frequency, TF over GST control)"
same,binding signal,ETS2,"1.2 fold enrichment (6-mer frequency, TF over GST control)"
same,binding signal,SPDEF,"1.2 fold enrichment (6-mer frequency, TF over GST control)"
same,binding signal,ETV7,"1.33 fold enrichment (6-mer frequency, TF over GST control)"
same,binding signal,ELF5,"1.15 fold enrichment (6-mer frequency, TF over GST control)"
same,binding signal,ETV3,"1.2 fold enrichment (6-mer frequency, TF over GST control)"
same,binding signal,ETV6,"1.22 fold enrichment (6-mer frequency, TF over GST control)"
